The source of these data is ChEMBL document CHEMBL2218924, “A broad activity screen in support of a chemogenomic map for kinase signalling research and drug discovery” (Biochem J, 2013).

What is called residual activity is the signal under treatment as a percentage of the control signal.

The target of assay [1] is G protein-coupled receptor kinase 5 (Homo sapiens) (UniProt P34947). The note with it: at 1 µM.
Assay [2] addresses G protein-coupled receptor kinase 6 (Homo sapiens) (UniProt P43250). The note with it: at 1 µM.

G protein-coupled receptor kinase 5 (Homo sapiens), sequence (P34947 whole entry, looked up): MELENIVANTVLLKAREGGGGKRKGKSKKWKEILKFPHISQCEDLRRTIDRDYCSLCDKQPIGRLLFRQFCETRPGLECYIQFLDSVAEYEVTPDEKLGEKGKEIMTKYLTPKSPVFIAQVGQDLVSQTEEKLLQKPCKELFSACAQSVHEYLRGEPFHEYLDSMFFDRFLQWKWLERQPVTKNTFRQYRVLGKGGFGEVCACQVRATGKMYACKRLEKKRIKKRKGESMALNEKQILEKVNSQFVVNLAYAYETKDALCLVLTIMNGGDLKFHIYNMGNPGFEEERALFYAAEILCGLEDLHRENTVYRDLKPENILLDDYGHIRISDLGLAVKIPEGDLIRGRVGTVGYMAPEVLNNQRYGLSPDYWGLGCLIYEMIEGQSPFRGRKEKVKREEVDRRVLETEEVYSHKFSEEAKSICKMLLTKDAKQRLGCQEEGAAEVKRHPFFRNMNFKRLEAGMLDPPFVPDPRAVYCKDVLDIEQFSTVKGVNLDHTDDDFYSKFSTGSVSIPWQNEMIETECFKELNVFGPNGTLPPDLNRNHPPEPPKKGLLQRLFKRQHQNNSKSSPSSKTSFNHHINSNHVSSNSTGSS
G protein-coupled receptor kinase 6 (Homo sapiens), sequence (P43250 whole entry, looked up): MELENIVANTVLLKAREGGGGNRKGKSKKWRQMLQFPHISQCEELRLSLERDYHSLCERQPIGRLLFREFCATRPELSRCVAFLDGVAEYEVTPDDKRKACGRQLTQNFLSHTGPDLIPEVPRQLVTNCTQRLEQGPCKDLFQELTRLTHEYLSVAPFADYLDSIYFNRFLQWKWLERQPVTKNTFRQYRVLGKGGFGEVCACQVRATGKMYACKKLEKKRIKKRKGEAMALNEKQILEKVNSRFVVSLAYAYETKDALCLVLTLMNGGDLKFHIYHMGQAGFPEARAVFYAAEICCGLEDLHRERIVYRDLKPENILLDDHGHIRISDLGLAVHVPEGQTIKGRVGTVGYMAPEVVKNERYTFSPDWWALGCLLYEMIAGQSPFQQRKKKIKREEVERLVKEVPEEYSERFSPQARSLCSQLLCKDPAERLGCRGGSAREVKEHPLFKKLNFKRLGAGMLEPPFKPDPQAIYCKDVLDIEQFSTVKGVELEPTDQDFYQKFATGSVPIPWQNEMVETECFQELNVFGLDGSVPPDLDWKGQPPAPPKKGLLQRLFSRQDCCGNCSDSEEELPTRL

On to `O=c1cc(-c2cccc3c2Sc2ccccc2S3)oc(N2CCOCC2)c1`, for which the results for the residual activity in assay [1] and in assay [2] were 99% and 100%, respectively.
Turning to `CC(C)c1nn(-c2c(Cl)cccc2Cl)c2nc(Cc3ccc(OCCO)cc3)[nH]c(=O)c12`, the residual activity in assay [1] amounted to 101%; in assay [2] it was 96%.
In the case of `NCCNc1ncc(C(N)=O)c(Nc2cccc(C(F)(F)F)c2)n1`, the residual activity in assay [1] was determined as 105%; in assay [2], 100%.
Consider `COc1cc2ncnc(N3CCN(C(=O)Nc4ccc(Oc5ccccc5)cc4)CC3)c2cc1OC`, for which the values for the residual activity in assay [1] and in assay [2] were 95% and 85%, respectively.
As for `CC(C)[C@H](CO)Nc1nc(Nc2cc(N)cc(Cl)c2)c2ncn(C(C)C)c2n1`, the residual activity in assay [1] was found to be 89%; in assay [2] it was 90%.
Take `Ic1cccc(CSc2nnc(-c3ccncc3)o2)c1`: the residual activity in assay [1] and in assay [2] was 89% in each case.
Consider `O=C1NC(=O)c2cc(Nc3ccc(F)cc3)c(Nc3ccc(F)cc3)cc21`, for which the results for the residual activity in assay [1] and in assay [2] were 104% and 85%, respectively.
`O=C(CCCc1ccc(-c2ccccc2F)cc1)Nc1ccc(O)cc1`: the residual activity in assay [1] and in assay [2] was 101% throughout.
With `COc1ccc(S(=O)(=O)N(CCO)c2ccccc2CN(C)C/C=C/c2ccc(Cl)cc2)cc1`, the residual activity in assay [1] turned out to be 97%; in assay [2] it was 91%.
On to `Nc1n[nH]c2nnc(-c3c(-c4ccccc4)nn4ccccc34)cc12`, for which the values for the residual activity in assay [1] and in assay [2] were 93% and 87%, respectively.
On to `Cc1cc2ncc(-c3ccccc3)nc2cc1C`, for which the residual activity in assay [1] came out at 106%; in assay [2], 95%.
The corresponding values for `CNc1cc2c(Nc3cccc(Br)c3)ncnc2cn1` are 109% and 95%.
With `Nc1ncnc2c1c(-c1ccc(Oc3ccccc3)cc1)cn2C1CCCC1`, the residual activity came out at 103% in assay [1] and 92% in assay [2].
The corresponding values for `C[C@@H](N)[C@H]1CC[C@H](C(=O)Nc2ccncc2)CC1` are 92% and 106%.
As for `COc1cc2ncnc(Nc3ccc(NC(=O)c4ccccc4)cc3)c2cc1OC`, the residual activity is 105% in assay [1] and 111% in assay [2].
For `CO[C@@H]1[C@H](N(C)C(=O)c2ccccc2)C[C@H]2O[C@]1(C)n1c3ccccc3c3c4c(c5c6ccccc6n2c5c31)C(=O)NC4`, the residual activity in assay [1] is 82%; in assay [2], 79%.
